PubChem BioAssay
Unmarked numbers belong to inactive results. Activity calls are given as the source filed them. No stated cut-off is given here; in the data, active means inhibition above about 25%; inactive means the rest.

Test: VP16 transactivation inhibitors, counter-screen for SRC1 inhibitor project, cell-based, luminescence, high throughput (AID 588824)
Conditions: cell-based VP16 transactivation luciferase luminescence; at 3.6 µM; hits give high values

| Structure (SMILES) | inhibition |
| --- | --- |
| CC(C)Cn1c(N)c(C(=O)CSc2ccc3c(c2)OCCO3)c(=O)n(C)c1=O | 51.9% (active) |
| Cc1sc2ncnc(N3CCC(C(=O)Nc4ccccc4C(C)(C)C)CC3)c2c1C | 29.7% (active) |
| COc1cc(C(=O)OCC(=O)Nc2sccc2C(N)=O)cc(OC)c1OC | 5.18% |
| CCCCCCCCCCCCCCCCCCNc1ccn(C2OC(COP(=O)(O)OCC3OC(n4cc(F)c(=O)[nH]c4=O)CC3O)C(O)C2O)c(=O)n1 (stereo not given) | 31.2% (active) |
| C=CCOc1ccccc1CNc1ccc2c(c1)OCCO2 | -30.1% |
| O=C(N/N=C(\c1ccccc1)c1ccccn1)c1ccccc1Cl | 12.4% |
| O=C(Nc1nc(-c2ccccc2)cs1)C1CCCN(S(=O)(=O)c2ccccc2)C1 (stereo not given) | 22.9% |
| CN=C1S/C(=C\c2cc(C)n(-c3ccccc3F)c2C)C(=O)N1C | -68% |
| CC(=O)NC(c1cc(Cl)c2cccnc2c1O)C(C)C (stereo not given) | 20% |
| CN(C)/C=C/C(=O)c1ccc2noc(-c3ccccc3)c2c1 | 33.7% (active) |
| COc1ccc(-c2coc3c(C(=O)Nc4cc(OC)c(OC)c(OC)c4)cccc23)c(C)c1 | 31.8% (active) |
| Nc1nc(/C=C/c2cccnc2)nc(-c2ccccc2O)n1 | 14.2% |
| COc1cccc(/C=N/NC(=O)c2cc3c(OC)cccc3[nH]2)c1O | 26% (active) |
| CCCc1c(C)nc2ccccc2c1SCCC#N | 25.5% (active) |
| CCN(CC)c1ccc2cc(NC(=O)CCC(=O)O)c(=O)oc2c1 | 39.2% (active) |
| COc1cc(Cl)cc(/C=N\NC(=O)c2ccc3c(c2)OCO3)c1O | 33.6% (active) |
| O=[N+]([O-])c1ccc(O)c(/C=N/Nc2ccc(Cl)nn2)c1 | 82.2% (active) |
| CN(C)CCCN1C(=O)c2cccc3c([N+](=O)[O-])ccc(c23)C1=O | 0.85% |
| CC(=O)NC(c1ccccc1)c1cc(Cl)c2cccnc2c1O (stereo not given) | 27% (active) |
| COc1ccc(NS(=O)(=O)c2ccc(NC(=O)c3ccc(N(C)S(C)(=O)=O)cc3)cc2)c(OC)c1 | 36.6% (active) |

| Structure (SMILES) | inhibition |
| --- | --- |
| CN1CC(=O)N2C(c3ccc(Cl)cc3)c3[nH]c4ccccc4c3C[C@H]2C1=O (stereo not given in full) | 33.9% (active) |
| c1ccc(-c2noc(-c3ccc4c(c3)OCO4)n2)nc1 | 33.7% (active) |
| O=C(N/N=C/c1cc([N+](=O)[O-])ccc1O)c1cccc(N2CCCC2=O)c1 | 4.04% |
| CC(C)(C)S(=O)N1Cc2cc(C(=O)NCC(F)(F)F)nc(-c3cccc(-c4cccc(F)c4)c3)c2[C@@H]1CCO (stereo not given in full) | -2.6% |
| COc1ccc(CN(C)C(=O)c2ccc(OCC(=O)Nc3cccc(C(F)(F)F)c3)c(OC)c2)cc1 | 20.5% |
| O=S(=O)(/C(=C\c1ccc(C(F)(F)F)cc1)c1nc2ccccc2[nH]1)c1ccccc1 | 42.4% (active) |
| CC(=O)N1CCN(c2ncnc3ccccc23)CC1 | 26.3% (active) |
| CCN1/C(=C/c2ccc3cc(C)cc(C)c3[n+]2CC)Sc2cc(C)ccc21 | 59.3% (active) |
| OCCNc1ncnc2ccc(Br)cc12 | 16.2% |
| CCCCN(CCCC)c1ncnc2nc[nH]c12 | 25.2% |
| Oc1ccc(Nc2nc(N3CCCC3)c3ccccc3n2)cc1 | 40.2% (active) |
| Cn1c(/C(C#N)=C/c2ccc(-c3ccc(S(N)(=O)=O)cc3)o2)nc2ccccc21 | 28.9% (active) |
| Cc1cc(CNC(=O)c2cccc([N+](=O)[O-])c2C)c2ccccc2n1 | 35.8% (active) |
| CC(C)(C)OC(=O)NCCCC[C@H](NC(=O)c1nc[nH]c1C(=O)N[C@@H](CCCCNC(=O)OC(C)(C)C)C(=O)OC(C)(C)C)C(=O)OC(C)(C)C | -3.49% |
| Cc1nnsc1C(=O)N/N=C/c1ccc2ccccc2c1O | 69.8% (active) |
| CCN(CC)c1ccc(/C=N/NC(=O)CCC(=O)NCc2ccccc2)c(O)c1 | 28.9% (active) |
| Cc1[nH]ccc2cc3nc4ccccc4c3cc12 | 39.4% (active) |
| CCOC(=O)c1ccccc1OC(=O)NNc1ccccc1 | 38.8% (active) |
| Oc1ccc(-c2n[nH]c(=S)n2-c2ccc3c(c2)OCCO3)c(O)c1 | 43.7% (active) |
| Cn1nnnc1N=N/C(=N/Nc1ccccc1)c1ccccc1 | 32.8% (active) |
